# Activity calls are given as the source filed them. How the source made its calls: active means hit-call score of the fitted dose curve at least 0.9, where 1 is the maximum; inactive means score below 0.9. Peptide text beside a SMILES is read from it.
# Experiment: CCTE_Shafer_MEA_acute_per_burst_spike_number_mean: CCTE's Neural Acute Assay for Average Number of Spikes Per Burst, Shafer Lab (AID 2284015);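 further: hits are decreases in mean spikes per burst versus baseline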
# Experimental: CCTE_Shafer_MEA_acute assay is conducted using Axion Biosystems 48 well microelectrode array (MEA) plates and Maestro recording system. Each well of the MEA plate contains a grid of 16 microelectrodes embedded in the culture surface. Electrically active cells, such as neurons, can be cultured over the electrodes, and electrical activity in these cells can be recorded extracellularly. The spontaneous firing of neurons is captured from each electrode on a microsecond timescale providing both temporally and spatially precise data. […] The CCTE_Shafer_MEA_acute assay uses primary cultures of rat cortical neurons. As these cultures mature over time, neural networks develop functional activity and form cohesive networks in which electrical activity can be highly coordinated. Baseline 40-minute recordings are made on days post-plating 13 or 15, followed by a secondary 40-minute recording after chemical exposure.CCTE_Shafer_MEA_acute_per_burst_spike_number_mean is a component of the CCTE_Shafer_MEA_acute assay. It measures the average number of spikes (action potential firings) in a single-electrode burst (temporally-clustered group of spikes) during a recording in a microelectrode array (MEA) using Axion Biosystems Maestro 768 channel amplifier with the AxIS adaptive spike detector. The recordings before and after chemical treatment are used to calculate a percent change in the mean number of spikes per burst in each well.Data from the assay component CCTE_Shafer_MEA_acute_per_burst_spike_number_mean was analyzed into 1 assay endpoint. This assay endpoint, CCTE_Shafer_MEA_acute_per_burst_spike_number_mean, was analyzed in the negative analysis fitting direction relative to DMSO as the negative control and baseline of activity. Using a type of functional reporter, gain or loss-of-signal activity can be used to understand electrical activity.
# Spontaneous activity in the cortical cultures was recorded using an Axion Biosystems Maestro 768 channel amplifier and Axion Integrated Studios (AxIS) v1.8 (or later) software. The amplifier recorded from all channels simultaneously (gain = 1200 x; sampling rate = 12.5 kHz/channel): raw signals were filtered with a Butterworth band-pass filter (300-5000 Hz), which filters out slower local field potentials leaving only fast potentials, i.e., "spikes", arising from extracellular currents associated with action potentials (Pine 2006; Wheeler and Nam 2011). On-line spike detection of filtered signals was conducted with the AxIS adaptive spike detector, using a threshold of 8x the root mean squared (rms) noise on each channel. Any electrodes with rms noise levels greater than 5 uV were grounded (e.g., no data were recorded). Once grounded, an electrode was grounded for the duration of the experiment. All recordings were conducted at 37 C. Wells were deemed usable if on the day of the exposure >/= 10 electrodes were active (defined as >/= 5 spikes/min). On DIV 13 or 15, a minimum of three wells from one cortical culture preparation were treated with each compound (0.03-40 uM). Prior to recording baseline activity, each mwMEA plate was placed in the Maestro at 37 C and allowed to sit for 20 min while firing rates stabilized. Baseline activity (40 min) was recorded before the addition of each compound. An additional 40 min of spontaneous activity was recorded in the presence of each compound. Changes in network parameters relative to baseline were assessed following compound treatment.
SMILES,AC50,outcome
c1ccc(Nc2cccc3ccccc23)cc1,5.6 µM (active),–
C1CNCCN1,–,inactive
CCCC(C)C(=O)OCC (stereo not drawn),–,inactive
COC(=O)[C@H](Cc1ccccc1)NC(=O)[C@@H](N)CC(=O)O (H-Asp-Phe-OMe),–,inactive
Nc1cccc(N)n1,0.0154 µM (active),–
CC/C=C\CCOC(=O)c1ccccc1O,–,inactive
Cc1c(C(=O)c2c[nH]n(C)c2=O)ccc(S(C)(=O)=O)c1C1=NOCC1,–,inactive
Oc1ccccc1Cc1ccccc1O,8.01 µM (active),–
CCCCCCCCCCCC(=O)N(C)CC(=O)O,2.9 µM (active),–
Nc1nc(N)nc(-c2ccccc2)n1,–,inactive
CC(C)C(=O)OCCc1ccccc1,–,inactive
CC1(C)CC(O)CC(C)(C)N1[O],–,inactive
CC(CCC(=O)O)(c1ccc(O)cc1)c1ccc(O)cc1,–,inactive

# — PubChem BioAssay (EPA / NIEHS)
